In PubChem BioAssay (NCI):
This is part of a sample that, as a whole, favours compounds with a hit. Of some 83,000 tested, about 20% had one in any assay.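 Each cell line was grown in a 96-well plate and treated with one concentration of compound for 48 hours. Values below 10 were considered active.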 A number with no mark means an inactive call. Calls of active or inactive are those of the source.

Experiments:
Test in all cases: NCI-60 one-dose screen, 48 h (100 = growth as untreated, 0 = no growth, -100 = all killed)
Settings in all cases: 10 µM unless noted
T-47D breast = tested on: T-47D breast
BT-549 breast = tested on: BT-549 breast
MDA-MB-435 melanoma = tested on: MDA-MB-435 melanoma
SW-620 colon = tested on: SW-620 colon
MCF7 breast = tested on: MCF7 breast
HCT-116 colon = tested on: HCT-116 colon
HCC-2998 colon = tested on: HCC-2998 colon
KM12 colon = tested on: KM12 colon

SMILES	growth (T-47D breast)	growth (BT-549 breast)	growth (MDA-MB-435 melanoma)	growth (SW-620 colon)	growth (MCF7 breast)	growth (HCT-116 colon)	growth (HCC-2998 colon)	growth (KM12 colon)
COc1ccc(CCN2CCCn3c2nc2ccccc2c3=O)cc1	80.8%	29.5%	-15.2% (active)	27%	16.8%	14.3%	8.36% (active)	14.7%
Cn1cc(-c2ccc(-c3cn(C)c4ncccc34)[nH]2)c2cccnc21	-29.1% (active)	-12% (active)	86.6%	24%	75.2%	67.3%	33.3%	14.6%
Nc1nc2c(c3ncccc13)C(c1ccc(Cl)c(Cl)c1)Cc1ncccc1-2 (stereo not drawn)	16%	31.1%	6.95% (active)	21.7%	12.2%	18.4%	41.7%	21.5%
Cc1cc2cc3cc(C)c(N(C)C)cc3nc2cc1N(C)C	7.76% (active)	-11.6% (active)	29.1%	17.7%	13.5%	13.7%	23.7%	3.92% (active)
CCOC(=O)c1c2c(n3ccc(NC(=O)CCN4CCOCC4)cc13)C(=O)c1ncccc1C2=O	32.6%	58.3%	19.4%	37.2%	-31.7% (active)	21.8%	42.5%	46.2%
Nc1ccc(Nc2nccc(-c3ccc4ccccc4c3)n2)cc1	57.1%	57.7%	8.53% (active)	33.1%	19%	26.2%	71.9%	27.2%
CCCNc1nc(SC)nc(-c2cccc(N)c2)c1C#N	86.2%	97.7%	103%	98.7%	89.1%	96.3%	108%	101%
COc1ccc(/C=N\NC(=O)CN2CCN(c3cc4c(cc3F)c(=O)c(C(=O)N/N=C/c3ccc(OC)cc3)cn4C3CC3)CC2)cc1	82.5%	88.5%	90.3%	101%	73.2%	88.8%	102%	89.8%
Cc1ccc(C2CC3c4ccccc4C2C2CCCCN32)cc1 (stereo not drawn)	83.6%	57.4%	97.8%	106%	95.7%	95.1%	–	–
CC1=C(C)C(=O)OC([C@](C)(O)[C@]2(O)CC[C@@]3(O)[C@@H]4C[C@H]5O[C@]56CC=CC(=O)[C@]6(C)[C@H]4CC[C@]23COC(=O)c2ccc(C)o2)C1 (stereo partly drawn)	-57.1% (active)	-49.3% (active)	-76.9% (active)	-55.6% (active)	-66.2% (active)	-43.5% (active)	-73.7% (active)	-69% (active)
CCOC(=O)c1cnc2ccc(OC)cc2c1Nc1cccc(S(=O)(=O)NC)c1	98%	80.1%	103%	113%	80.9%	96.7%	101%	96.1%
CCCCCCCCOC(=O)CC[C@@H](C)[C@H]1CC[C@H]2[C@@H]3[C@H](OC(=O)CCN)C[C@@H]4C[C@H](OC(=O)CCN)CC[C@]4(C)[C@H]3C[C@H](OC(=O)CCN)[C@]12C	88.8%	124%	74.1%	20%	10.8%	49.3%	84.2%	77.8%
Cc1[nH]n(-c2ccccc2)c2nc3nncc3c(-c3ccc(Cl)cc3)c12	93.6%	111%	98.1%	93.3%	93.9%	93.9%	109%	97%
O=C1c2c[n+](Cc3ccccc3)ccc2-c2nc3ccccc3c3ccnc1c23	-48.4% (active)	-30.7% (active)	-81.8% (active)	-12.9% (active)	-42.3% (active)	-31.5% (active)	-53% (active)	2.73% (active)
Oc1cccc(Nc2nccc(-c3ccc4ccccc4c3)n2)c1	47.6%	41.3%	-1.27% (active)	31.3%	25.3%	20.6%	52.2%	28.2%
